The test system of assay [1] is Vero E6 infected with SARS-CoV-2. Briefly: morphology score (similarity to uninfected cells); higher = more like uninfected cells. The conditions noted are these: 24 h.
Assay [2] shares this test system. Description: SARS-CoV-2 infection rate relative to infected DMSO; higher = more infection, active = 60 or less. The conditions noted are these: 24 h.

`Oc1ccc2[nH]cc(C3=CCNCC3)c2n1` (10 µM) gave a morphology score in assay [1] of 0.00585. Moreover, the SARS-CoV-2 infection rate in assay [2] is 90% (inactive).

`CC(C)(C)NC(=O)N[C@H](C(=O)N1C[C@H]2[C@@H]([C@H]1C(=O)NC(CC1CCC1)C(=O)C(N)=O)C2(C)C)C(C)(C)C` (stereo not given in full) [Boceprevir] (10 µM) gave a morphology score in assay [1] of 0.133. Besides, in assay [2], the SARS-CoV-2 infection rate is 100% (inactive).

As for `CNC(=O)[C@H]1O[C@@H](n2cnc3c(NCc4cccc(I)c4)ncnc32)[C@H](O)[C@@H]1O` (10 µM), in assay [1], the morphology score was 0.156. Moreover, the SARS-CoV-2 infection rate in assay [2] was 100% (inactive).

In turn, `O=S1(=O)CCN(CN2CCS(=O)(=O)NC2)CN1` [taurolidine] (10 µM) yielded a morphology score in assay [1] of -0.0437. For the same molecule, the SARS-CoV-2 infection rate in assay [2] was 109% (inactive).

For the molecule `COc1cc(OC)c(NC(=O)Nc2cc(C)on2)cc1Cl` (10 µM), the morphology score in assay [1] came to 0.268. The SARS-CoV-2 infection rate in assay [2] is 87% (inactive).

As for `O.O=[Si]=O.O=[Si]=O.O=[Si]=O.O=[Si]=O.[O]=[Mg].[O]=[Mg].[O]=[Mg]` (10 µM), the morphology score in assay [1] worked out at 0.0643. Moreover, the SARS-CoV-2 infection rate in assay [2] was 104% (inactive).

For the molecule `Fc1ccc(CNc2ncnc3ccc(F)cc23)cc1` [spautin-1] (10 µM), the morphology score in assay [1] was -0.0451. In addition, in assay [2], the SARS-CoV-2 infection rate was 117% (inactive).

Consider `Cc1ccc(-n2sc(=O)n(Cc3ccc(F)cc3)c2=O)cc1` (10 µM), for which, in assay [1], the morphology score is 0.218. Also, the SARS-CoV-2 infection rate in assay [2] was 96% (inactive).

For `CNC(=O)c1cc2c(cn1)[nH]c1ccccc12` (10 µM), the morphology score in assay [1] amounted to 0.241. Moreover, the SARS-CoV-2 infection rate in assay [2] is 85.5% (inactive).

On to `CCCCC/C=C\C/C=C\CCCCCCCC(=O)NCCCC(=O)O` [GABA-linoleamide] (10 µM), for which, in assay [1], the morphology score is 0.105. For the same molecule, in assay [2], the SARS-CoV-2 infection rate is 97.5% (inactive).

Molecule `CN1C(=O)N[C@H](Cc2c[nH]c3c(Cl)cccc23)C1=O` [necrostatin-2] (10 µM) displayed a morphology score in assay [1] of 0.131. In addition, the SARS-CoV-2 infection rate in assay [2] is 95% (inactive).

`Nc1nc(O)c2[nH]nnc2n1` [azaguanine-8] (0.833333 µM) came in with a morphology score in assay [1] of 0.322. Besides, in assay [2], the SARS-CoV-2 infection rate is 51.5% (active).

As for `O=C(CSc1nc2c(c(=O)n1-c1ccccc1)SCC2)Nc1ccc(-c2ccccc2)cn1` (10 µM), the morphology score in assay [1] was found to be 0.109. In addition, in assay [2], the SARS-CoV-2 infection rate was 112% (inactive).

The molecule `O=C1CC2(CCCC2)CC(=O)N1CCNC[C@H]1COc2ccccc2O1` (10 µM) returned a morphology score in assay [1] of -0.0647. For the same molecule, the SARS-CoV-2 infection rate in assay [2] was 113% (inactive).

As to `Cn1cc(C(=O)C(=O)N[C@H]2CN3CCC2CC3)c2ccccc21` (10 µM), the morphology score in assay [1] is 0.181. Moreover, the SARS-CoV-2 infection rate in assay [2] is 97.5% (inactive).

Turning to `Cc1ccc2c(=O)c3ccccc3n(CCCN)c2c1C` (10 µM), in assay [1], the morphology score was -0.144. In addition, the SARS-CoV-2 infection rate in assay [2] is 110% (inactive).

`Oc1cc2c(cc1O)[C@H](Cc1cccc3ccccc13)NCC2` (10 µM) yielded a morphology score in assay [1] of -0.102. For the same molecule, the SARS-CoV-2 infection rate in assay [2] was 119% (inactive).

For the molecule `O=C1c2c(O)cccc2C([C@@H]2O[C@H](CO)[C@@H](O)[C@H](O)[C@H]2O)c2cc(CO)cc(O)c21` (stereo not given in full) [aloin] (10 µM), the morphology score in assay [1] is -0.243. For the same molecule, in assay [2], the SARS-CoV-2 infection rate was 116% (inactive).

In the case of `CNS(=O)(=O)Cc1ccc2[nH]cc(CCN(C)C)c2c1` [sumatriptan] (10 µM), the morphology score in assay [1] amounted to 0.205. The SARS-CoV-2 infection rate in assay [2] was 98% (inactive).

In turn, `CCC(CC)(NC(=O)C(C)C)C(=O)N[C@@H](CCCNC(=N)N)C(=O)NC1(C(=O)NC(c2ccc(F)cc2)c2ccc(F)cc2)CCCC1` (10 µM) registered a morphology score in assay [1] of -0.044. Further, in assay [2], the SARS-CoV-2 infection rate was 116% (inactive).

Regarding `N#Cc1ccc(Cn2cncc2CN2CCN(c3cccc(Cl)c3)C(=O)C2)cc1` (10 µM), in assay [1], the morphology score was 0.276. The SARS-CoV-2 infection rate in assay [2] was 95% (inactive).

`CCc1cc2c(cc1N1CCC(N3CCOCC3)CC1)C(C)(C)c1[nH]c3cc(C#N)ccc3c1C2=O` [alectinib] (10 µM) gave a morphology score in assay [1] of 0.135. For the same molecule, the SARS-CoV-2 infection rate in assay [2] is 106% (inactive).

`O=C(NC[C@H]1CN(c2ccc(N3CCOCC3=O)cc2)C(=O)O1)c1ccc(Cl)s1` [Rivaroxaban (Xarelto)] (10 µM): in assay [1], the morphology score is 0.193. In assay [2], the SARS-CoV-2 infection rate is 97.5% (inactive).

Turning to `C/C=C(/C)C(=O)O[C@H]1[C@H](OC(C)=O)[C@@]2(CO)C(CC1(C)C)C1=CCC3[C@@]4(C)CCC(O[C@@H]5O[C@H](C(=O)O)[C@@H](O[C@@H]6O[C@H](CO)[C@@H](O)[C@H](O)[C@H]6O)[C@H](O)[C@H]5O[C@@H]5O[C@H](CO)[C@@H](O)[C@H](O)[C@H]5O)[C@](C)(CO)C4CC[C@@]3(C)[C@]1(C)C[C@H]2O.C/C=C(\C)C(=O)O[C@H]1[C@H](OC(C)=O)[C@@]2(CO)C(CC1(C)C)C1=CCC3[C@@]4(C)CCC(O[C@@H]5O[C@H](C(=O)O)[C@@H](O[C@@H]6O[C@H](CO)[C@@H](O)[C@H](O)[C@H]6O)[C@H](O)[C@H]5O[C@@H]5O[C@H](CO)[C@@H](O)[C@H](O)[C@H]5O)[C@](C)(CO)C4CC[C@@]3(C)[C@]1(C)C[C@H]2O` (stereo not given in full) [escin] (0.833333 µM), in assay [1], the morphology score was -0.0809. In addition, in assay [2], the SARS-CoV-2 infection rate was 118% (inactive).

`CCC1(C)CC(=O)NC1=O` (stereo not given) [ethosuximide] (10 µM) yielded a morphology score in assay [1] of 0.0477. The SARS-CoV-2 infection rate in assay [2] is 104% (inactive).

The values above are taken from the supplement of paper PMC13380429.
